TEAD-YAP block: TEAD-YAP interaction inhibition; HEK-TIYL cells, TEAD-Gal4/YAP UAS-luciferase luminescence; inhibition, % at 9.12 µM; 640,000 compounds, 1.4% hits; AID 1259422; in the data active = inhibition above about 32%;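 also: 0% = median of test compound wells and 100% = reference inhibitor wells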
GPR151 activ: activators of human GPR151; Q8TDV0; PathHunter beta-arrestin GPR151 cells, luminescence; activation, % at 11.2 µM; 650,000 compounds, 1% hits; in the data active = activation above about 4.9%;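 also: 0% = median of compound wells and 100% = cells with positive control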
FBW7 act: activators of human E3 ligase FBW7. Q969H0. AlphaScreen FBW7–phospho-cyclin E peptide binding, activator screen. normalized activity (activation), % at 26.1 µM. 650,000 compounds, 0.13% hits. AID 1259310; in the data active = normalized activity above about 1.9%;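 also: purified mutant Fbw7 with reduced substrate affinity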
MITF inh: inhibitors of human MITF. O75030. AlphaScreen MITF homodimerization, bead proximity signal. inhibition, % at 2.6 µM. 650,000 compounds, 0.91% hits; in the data active = inhibition above about 50%;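 also: 0% = vehicle wells with protein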
GPR151 confirm: human GPR151 activation, confirmation screen. shares compounds with GPR151 activ. GPR151 PathHunter beta-arrestin cells, luminescence, 90 min; % of EA-reagent control over plate median. activation, % at 11.2 µM. 6,700 tested, under 10 active. AID 1508609;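 active = mean percent activation across replicates above the confirmation screen cutoff of 4.91%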
GPR119 counter: counter-screen for GPR151 activators: effect on human GPR119; shares compounds with GPR151 activ; GPR119 PathHunter beta-arrestin cells, luminescence, 90 min; 0 = compound-well median, 100 = enzyme-acceptor control; activation, % at 11.2 µM; 6,700 compounds, 0.3% hits; AID 1508611;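 active = mean percent activation in the counterscreen above 29.09%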;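 also: counterscreen on off-target GPR119 to flag nonselective hits from the GPR151 activator screen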
Target sequence (Q8TDV5 whole entry, looked up): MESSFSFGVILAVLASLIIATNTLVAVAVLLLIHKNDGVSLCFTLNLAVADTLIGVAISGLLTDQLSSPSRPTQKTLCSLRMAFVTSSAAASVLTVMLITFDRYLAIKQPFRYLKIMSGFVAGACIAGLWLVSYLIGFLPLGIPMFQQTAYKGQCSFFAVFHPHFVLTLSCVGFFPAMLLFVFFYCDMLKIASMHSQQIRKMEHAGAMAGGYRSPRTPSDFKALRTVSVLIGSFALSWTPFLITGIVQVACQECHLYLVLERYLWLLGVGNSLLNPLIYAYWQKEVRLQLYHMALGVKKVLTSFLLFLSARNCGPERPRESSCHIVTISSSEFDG
Active calls of the source: *; nt = no result given. The list is not random: actives were taken first. Their share in the collection is about 3.5%.

SMILES | TEAD-YAP block | GPR151 activ | FBW7 act | MITF inh | GPR151 confirm | GPR119 counter
O=C(NC1Cc2ccccc2C1)c1ccc(OC2CCN(C(=O)C3CC3)CC2)cc1 | 4 | 8.1* | 0 | 6 | -1 | -15
Cc1cccc(NC(=O)NCC(c2ccc3c(c2)CCN3C)N2CCN(C)CC2)c1 (stereo not given) | -8 | 5.0* | 0 | 8 | 0 | 14
Cn1c(=O)n(CC(=O)NCc2ccc(F)cc2)c2cccnc21 | -20 | 10* | 0 | 0 | 0 | 0
Cc1cccc(OCC2=NN3C(=N)/C(=C\c4ccc(C)o4)C(=O)N=C3S2)c1 | 12 | 0 | 0 | -13 | nt | nt
CCOc1ccc(-c2cn3c4ccccc4n(CCN(CC)CC)c3n2)cc1 | -10 | 0 | 1 | 16 | nt | nt
CCOC(=O)c1ccc(NC(=S)NNC(=O)Cc2cccn2C)cc1 | 3 | 10* | 0 | 10 | 1 | 7
O=C(OCc1nc2ccccc2s1)c1ccccc1 | -1 | 6.7* | 0 | -14 | 0 | -8
CCCSc1ncnc2c1c(-c1ccccc1)cn2-c1cccc(F)c1 | -4 | 7.6* | 0 | -7 | 0 | 13
O=C1CC(N2CCN(c3ccc(Cl)cc3)CC2)C(=O)N1c1ccccc1F (stereo not given) | 8 | -1 | 0 | 2 | nt | nt
O=C(O)C1CCCN(c2ncnc3scc(-c4ccccc4)c23)C1 (stereo not given) | -5 | 18* | 0 | 4 | -1 | -4
CCOC(=O)C1(CCc2ccccc2)CCN(Cc2cnc(C)s2)CC1 | -5 | 9.8* | 0 | -2 | 0 | -6
CCn1nnnc1SCC(=O)Nc1cccc(NC(C)=O)c1 | -8 | 0 | 0 | -13 | nt | nt
COc1ccc(C2C3=C(CCCC3=O)Nc3ccccc3N2C(=O)c2ccccc2)cc1OC (stereo not given) | 5 | 0 | 0 | 9 | nt | nt
Cc1nnc2n1CCN(C(=O)c1ccccc1N(C)C)CC2 | -6 | 5.2* | 0 | -10 | 1 | 4
O=S(=O)(c1ccc(Cl)cc1)N(CCCN1CCOCC1)Cc1cccs1 | -16 | 5.8* | 0 | 48 | 0 | 6
CCOC(=O)C1=C(C)NC2=C(C(=O)C(C(=O)OC)C(C)C2)C1c1ccc(N(C)C)cc1 (stereo not given) | -16 | -2 | 0 | 9 | nt | nt
COCc1c(C(=O)N/N=C\c2ccccc2OC)nnn1-c1nonc1N | 1 | 5.1* | 0 | 12 | -1 | -6
Cc1cc([N+](=O)[O-])ccc1S(=O)(=O)n1nnc2ccccc21 | 9 | -1 | 0 | 6 | nt | nt
COc1ccc(/C=N/n2ncc3ccccc32)cc1 | 24 | -3 | 0 | -2 | nt | nt
c1ccc(-c2noc(CCC3CCCC3)n2)cc1 | 0 | 12* | 0 | 1 | -1 | -8
COc1ccc(OCC#CCNC(C)(C)C)cc1 | 5 | 8.7* | 0 | 9 | 1 | -6
CC(=O)c1ccc(NC(=O)COC(=O)c2ccc3c(c2)nc(C)n3-c2ccccc2)cc1 | -11 | 7.1* | 0 | 16 | 2 | 12
CCC(C(=O)OC)n1cnc2scc(-c3cccc([N+](=O)[O-])c3)c2c1=O (stereo not given) | -11 | 15* | 0 | 1 | 1 | 8
Cc1ccc2c(NC(=O)c3ccc(Cl)cc3)noc2n1 | -30 | 7.1* | 0 | -6 | 0 | -10
Cc1ccc(-c2nc(-c3ccccc3)c(-c3ccc(C(=O)c4ccccc4)cc3)[nH]2)cc1 | -6 | 9.6* | 0 | -6 | 1 | 20
SMILES | TEAD-YAP block | GPR151 activ | FBW7 act | MITF inh | GPR151 confirm | GPR119 counter
Cc1cc(C)n(C(=O)COc2ccccc2[N+](=O)[O-])n1 | 4 | 5.4* | 0 | -16 | 0 | -2
CCc1ccccc1NC(=O)CN(Cc1ccc(Br)cc1)S(=O)(=O)c1ccccc1 | 3 | -1 | 0 | 0 | nt | nt
CC(O)c1nc2ccccc2n1Cc1cccc(Cl)c1 (stereo not given) | 7 | 5.2* | 0 | -8 | 1 | 9
COc1ccc(-n2c(/C=C/c3ccc(N(C)C)cc3)nc3ccccc3c2=O)cc1Cl | 2 | -2 | 1 | 12 | nt | nt
COc1ccc(C[C@@H]2NC(=O)[C@H]3CN(C(=O)c4cc(Cl)cc(Cl)c4)CCN3C2=O)cc1 | -1 | 7.4* | 0 | 11 | 1 | 13
Cc1cccc(NC(=O)CN2CCN(c3ccc(F)cc3)CC2)c1C | 4 | 3 | 0 | -11 | nt | nt
CCn1c(=O)c2ccccc2n2c(SCC(N)=O)nnc12 | -2 | 6.3* | 0 | 0 | 0 | 5
CCCCC(=O)Nc1nnc(SCC(=O)Nc2ccc(C)cc2)s1 | 10 | -2 | 0 | 14 | nt | nt
Cc1ccccc1N(C)C(=O)Cc1c(C(=O)O)[nH]c2ccccc12 | 9 | 5.5* | 0 | 38 | 0 | -9
O=C(/C=C/c1ccccc1Cl)Nc1cccc(C(F)(F)F)c1 | -28 | 2 | 0 | -15 | nt | nt
CC(C)n1c(Nc2ccccc2)nc2c(NCCc3ccc(O)cc3)ncnc21 | 30 | 6.1* | 0 | -1 | -1 | -11
CC1=C(C(=O)OCCc2ccccc2)C(c2ccc(C)s2)NC(=O)N1 (stereo not given) | 2 | 5.1* | 0 | -7 | 0 | -13
COc1ccc(C(=O)N/N=C(/C)c2ccc(OC)cc2OC)cc1 | -31 | 1 | 0 | 4 | nt | nt
COc1ccc(OC)c(NC(=O)CC(Cc2ccc(Cl)cc2)C(=O)O)c1 (stereo not given) | 6 | 5.2* | 0 | 8 | 0 | -7
O=C(Cn1cncn1)N/N=C/c1ccccc1Cl | 1 | 1 | 0 | 12 | nt | nt
O=C(O)c1ccc(/C=N/Nc2ncc(Cl)cc2Cl)cc1 | -15 | -3 | 0 | 17 | nt | nt
O=C(Nc1ccccc1)N[C@H]1C[C@H]2C(=O)N3CCC[C@@H]3C(=O)N2C1 | -15 | 10* | 1 | 15 | 2 | 19
CCC(C)NC(=O)C1C2C(=O)N(Cc3ccccc3)CC23C=CC1(C)O3 (stereo not given) | 8 | 8.7* | 0 | 9 | 0 | -8
COC(=O)[C@@H]1CCCN1Cc1ccc2c(c1)CN(Cc1ccc3c(c1)OCCO3)CCO2 | 0 | -1 | 0 | 16 | nt | nt
COc1cccc(C(=O)Nc2nc3ccc(SC)cc3s2)c1OC | -14 | 5.0* | 0 | -15 | 0 | 8
Cc1cccc(-n2cc(-c3ccccc3)c3c(NC(C)C)ncnc32)c1 | -21 | 5.0* | 0 | 7 | -1 | -1
O=C(O)c1cc2n(n1)C(C(F)(F)F)CC(C1CC1)N2 (stereo not given) | -9 | 1 | 0 | -6 | nt | nt
CCOc1ccc(S(=O)(=O)Nc2ccc(-c3cn4ccccc4n3)cc2)cc1 | 0 | 5 | 0 | -1 | nt | nt
CC1=NC2(CCN(S(C)(=O)=O)CC2)N=C1c1ccccc1 | -5 | 0 | -1 | 0 | nt | nt
COc1ccc(/C=C(\NC(=O)c2ccc(OC)cc2)C(=O)NC(C)C(=O)O)cc1 (stereo not given) | 1 | 2 | 0 | 14 | nt | nt
COc1cc(OC)cc(C(=O)NNC(=O)NC2CCCCC2)c1 | 1 | 7.3* | 0 | 10 | 0 | -4
COc1ccc2nc(Cl)c(/C=N/O)cc2c1 | -5 | 3 | 0 | -1 | nt | nt
CN(Cc1c(C(=O)N2CCCC2)nc2sccn12)CC(O)c1ccccc1 (stereo not given) | 10 | 5.8* | 0 | 7 | 1 | 4

Assay outcomes: PubChem BioAssay, The Scripps Research Institute Molecular Screening Center
